Reference: PubChem BioAssay (NCI)
Several values for one entry are separate records, joined by “and”; a condition that tells them apart may be missing. Identical values can stand only once. This is part of a sample that, as a whole, favours compounds with a hit. Of some 83,000 tested, about 20% had one in any assay.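 Each cell line was grown in a 96-well plate and treated with one concentration of compound for 48 hours. Values below 10 were considered active.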 A number with no mark means an inactive call. Activity calls are given as the source filed them.

System: MDA-MB-468 breast
Test: NCI-60 one-dose screen, 48 h (100 = growth as untreated, 0 = no growth, -100 = all killed)
Conditions: 10 µM unless noted

SMILES	growth
Oc1c(CN2CCCC2)cc(COCc2ccccc2)c2cccnc12	-15.4% (active)
O=Cc1ccccc1C(=O)O	-6.83% (active)
CCCCCCN1C(=O)C2=C(c3ccc(Cl)cc3)Nc3c(c(C)nn3-c3ccccc3)C2c2ccccc21 (stereo not given)	84.5%
O=C1Cc2cc(CCN3CCN(CCOCCO)CC3)c(Cl)cc2N1Cc1ccc(-c2ccccc2-c2nn[nH]n2)cc1	82.7%
N=C(N)c1ccc(-c2ccc(-c3cccs3)s2)cc1	-80.6% (active)
COc1ccc(/C=C/C(=O)c2ccc([N+](=O)[O-])cc2)cc1	94.4%
O=C(NCCCNc1nccc(-n2ccc3cccnc32)n1)c1c(F)cccc1F	101%
COc1ccc2[nH]cc(-c3noc(C(=O)c4cn(C)c5ccc(F)cc45)n3)c2c1	102%
Nc1c2c(nc3ccc(Br)cc13)CC(c1ccccc1)CC2=O (stereo not given)	-4.68% (active)
CN(C)CCS(=O)(=O)Nc1cc(-c2ccc3ncc(C#N)c(Nc4ccc(F)c(Cl)c4)c3c2)cnc1Cl	-77.8% (active)
O=C1CC2(O)CSc3nc(=O)cc(n32)N1 (stereo not given)	109%
O=[N+]([O-])c1cccc([I+]c2ccccc2)c1	20.2%
CO[C@@H](C(=O)N1Cc2[nH]nc(NC(=O)c3ccc(N4CCN(C)CC4)cc3)c2C1)c1ccccc1	50.7%
CCN1CCN(CCC(=O)Nc2cccc(-n3cc(-c4ccncc4)c(-c4ccc(Cl)c(OC)c4)n3)c2)CC1	-2.3% (active)
CCOC(=O)c1cc2cccc(OC)c2oc1=O	108%
CS(=O)(=O)Nc1cccc(-c2ccc3ncnc(Nc4cncc(Cl)c4)c3c2)c1	-39.5% (active)
Cc1ccc2c(c1)=C/C(=C\c1cc(-c3ccccc3)[nH]c1O)C(=O)N=2	8.74% (active)
CC(C)(C)CC(C)(C)NCc1cc(C(C)(C)C)cc(CNC(C)(C)CC(C)(C)C)c1O	36.2%
CC(=O)c1cc(O)ccc1O	98.3%
CCn1nc(-c2ccccn2)c2cccnc2c1=S	48.8%

SMILES	growth
Cn1cc(-c2nnc(-c3cn(C)c4ncc(Br)cc34)o2)c2ccccc21	39.3%
Clc1ccc(/C=C/c2cc(N3CCOCC3)c3cc(Cl)c(Cl)cc3n2)cc1	91.2%
O=c1[nH]cnc2c1ncn2C1OC(CO)C(O)C1O (stereo not given)	123% and 113% and 111%
COc1cc(/C=N/O)nc(-c2ccccn2)c1	-16.9% (active)
CC/C(=C(\c1ccc(Cl)cc1)c1ccc(OCCN2CCCCC2)cc1)c1ccc(O)cc1	22.4%
Fc1ccc(Nc2nc3nonc3nc2Nc2ccc(I)cc2)cc1	-14.7% (active)
O=C1/C(=C\c2cn(-c3ccccc3)nc2-c2ccc(-c3cccs3)cc2)CCc2ccccc21	36.1%
CC1CN(Cc2ccccc2)C(=O)NC1=O (stereo not given)	111%
CCCCCCCCOC(=O)c1c(C)[nH]c(/C=C2\N=C(c3ccc[nH]3)C=C2OC)c1C	-25.7% (active)
N#CC1=C(N)Oc2c(cnn2-c2ccc([N+](=O)[O-])cc2[N+](=O)[O-])C1c1ccccc1 (stereo not given)	87.7%
Nc1c2c(nc3ccc(Cl)cc13)CC(c1ccccc1)CC2=O (stereo not given)	-5.35% (active)
Cc1ccc(C)c2c1SC1=NNC(Oc3ccc(Cl)cc3)=C(C#N)C(=N)N12	118%
CCCCOC(=O)c1ccc(NC(=O)CCl)cc1	50%
COc1ccc(-n2c(SCc3n[nH]c(=S)o3)nc3ccc(Cl)cc3c2=O)cc1	82.6%
COc1cc(-c2cc(-c3ccc(Nc4nc(Nc5ccccc5)nc(Nc5ccc(Cl)cc5)n4)cc3)nc(N)n2)cc(OC)c1OC	90.7%
COc1ccc2cnc(N)c(C#Cc3cc(C(=O)Nc4ccc(CN5CCN(C)CC5)c(C(F)(F)F)c4)cnc3C)c2c1	91.2%
Cc1cnc(SCc2ccc(Cl)cc2)[nH]c1=S	110%
CN1CCN(Cc2ccc(NC(=O)c3cncc(C#Cc4cncc5[nH]ncc45)c3)cc2C(F)(F)F)CC1	16.6%
CN1CCN(c2ccc3nc(-c4ccc5nc(-c6ccc(C(F)(F)F)cc6)[nH]c5c4)[nH]c3c2)CC1	50.6%
COc1ccc(-n2c(=S)sc3c(Cl)nc(C)nc32)c(OC)c1	-19.6% (active)
